PubChem BioAssay (NCATS)
Records with an inconclusive call do not appear. A number with no mark means an inactive call. Calls come from the whole dose curve; as a rule, active = well fitted inhibition curve with a large enough effect; inconclusive = small, poorly fitted or top-dose-only effect; inactive = no such curve, though single readings can be large or run the other way.

target: Retinaldehyde dehydrogenase 3 (Homo sapiens) (UniProt P47895); assay: qHTS for Inhibitors of the Aldehyde Dehydrogenase Family (ALDH1A3) Primary screen (AID 2061315); conditions: ALDH inhibition qHTS; series mostly up to 56 µM; activity change, negative = inhibition: at the top concentration;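 note: plate controls were DMSO vehicle for no effect and reference inhibitor for full effect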

Structure (SMILES)	activity change, negative = inhibition
CCCC1=CC2=C(CO1)C(=O)C(C)(OC(=O)c1c(C)cc(OC)cc1O)C(O)C2 (centres undefined)	-14.4% [at 28 µM]
CC1CCC2(C=O)C(CO)=CCCC2C1(C)CC(=O)O (centres undefined)	-10.6%
CO[C@@H]1[C@H](O)CCC2(CO2)[C@H]1[C@@]1(C)O[C@@H]1CC=C(C)C (some centres undefined)	2.03%
CC(O)C/C=C/C=C/C(=O)OC1C=C2COC(=O)C2(O)C2(C)CCCC(C)(C)C12 (centres undefined)	2.47%
CCc1c(-c2ccccc2)c(-c2ccccc2)nn1-c1ccccc1-c1cccc(OCC(=O)O)c1	3.32%
C=C1C(=O)O[C@@H]2/C=C(\CO)CC/C=C(/C=O)C[C@H](O)[C@@H]12	-19.6%
CC(=O)NC(CCC(=O)O)C(=O)NCCc1ccc(O)cc1 (centres undefined)	16.2%
CC(C)c1ccc2c(c1)C(=O)CC1[C@@](C)(C(=O)O)CCC[C@]21C (some centres undefined)	1.83%
O=C1C=CC2OC(c3ccccc3)C(O)C2O1 (centres undefined)	6.98%
O=C1Nc2ccc(O)cc2O[C@H]1O[C@@H]1O[C@H](CO)[C@@H](O)[C@H](O)[C@H]1O	-17.4%
C[C@@H]1C[C@H](O[C@@H]2O[C@H](CO[C@@H]3OC[C@](O)(CO)[C@H]3O)[C@@H](O)[C@H](O)[C@H]2O)CC(C)(C)[C@H]1/C=C/[C@@H](C)O	-10.3% [at 28 µM]
C=C1CCC2C(C)(C)CC(O)CC2(C)C1CCC(C)CCOC(=O)CCC(=O)O (centres undefined)	-14.7% [at 28 µM]
C=C[C@](C)(CC/C=C(\C)C(=O)O)O[C@@H]1OC[C@H](O)[C@H](O)[C@H]1O	10.8%
COc1cc(C(O)C(CO)Oc2ccc(CCCO[C@@H]3O[C@@H](C)[C@H](O)[C@@H](O)[C@H]3O)cc2OC)ccc1O (some centres undefined)	-16.1% [at 28 µM]
